Assay results reported in PubChem BioAssay AID1845226 (National Center for Advancing Translational Sciences (NCATS), 2023).
Records with an inconclusive call do not appear. A number with no mark means an inactive call. Active and inactive are the calls of the source. The call rests on the fitted dose curve; in most records, active means well fitted inhibition curve with a large enough effect; inconclusive means small, poorly fitted or top-dose-only effect; inactive means no such curve, though single readings can be large or run the other way.

Test: Confirmatory fluorescence-based thiol-reactive (MSTI) qHTS assay for identification of artifact compounds
Details: MSTI thiol-reactivity probe, 1 h; series mostly up to 39.2 µM; activity change, negative = inhibition: at the top concentration
Text: PI: Alexander Tropsha Ph.D. UNC Eshelman School of Pharmacy University of North Carolina, Chapel Hill, North Carolina Hits from high-throughput screening (HTS) of chemical libraries are often false positives due to their interference with the assay detection technology. In response to this problem, we generated the largest publicly available library of chemical liabilities and developed a free webtool to predict HTS artifacts, both of which are described herein. More specifically, we generated, curated, and integrated HTS datasets for thiol reactivity, redox activity, and luciferase (firefly and nano) activity. Using these curated datasets, we developed and validated several Quantitative Structure-Interference Relationship (QSIR) models to predict nuisance behavior. […] These models were employed for virtual profiling of the National Center for Advancing Translational Science's (NCATS) in-house library, and 256 compounds for each assay were selected for the experimental validation of nuisance behavior. The BA for these external predictions ranged from 58 to 78% for compounds within the applicability domains of the models. […] The models developed in this study, along with aggregation models previously developed by our group (SCAM Detective) were implemented in "Liability Predictor," an online tool which may be used as part of chemical library design or for triaging HTS hits. Both the models and the curated datasets are publicly available at https://liability.mml.unc.edu/.
PROTOCOL TABLE SEQUENCE No. (e.g., 1, 2, 3, etc.); PARAMETER (e.g., Cells, Incubation, Reagent, etc.); VALUE; DESCRIPTION. 1; Reagent; 4 uL; […]. 2; Compounds and control; 16 nL; Kalypsis pin tool (Wako USA) equipped with a 1536-well pin head. 3; Incubation; 1 hour. 4; Detection; Fluorescence, ViewLux microplate reader, 525 nm excitation, 598 nm emission. NOTES (numbers refer to Sequence numbers above) 1. Assays determining (E)-2-(4-mercaptostyryl)-1,3,3-trimethyl-3H-indol-1-ium (MSTI) reactivity were performed as previously described in the literature with modifications for the quick identification of compounds reacting with thiol. In brief, 4 uL of MSTI or positive control Acetyl-MSTI (final concentrations of 4 uM and 4 uM, respectively) in assay buffer (2% DMSO in 1X PBS pH 7.4) was dispensed into all wells of a 1536-well assay plate (solid-bottom black plate; Greiner Bio One, Monroe, NC). 2. A Wako Pin-tool (Wako Automation, Richmond, VA) was used to transfer 16 nL of compounds (consisting of 7-plates in qHTS format, final concentration range 18.3 nM to 114 uM) or control MLS001163887 (final concentration range 1.22 nM to 40 uM). 3. Plates were centrifuged (121xg, 15 seconds) and incubated for 1 hour at room temperature protected from light. 4. Samples were read for fluorescence (Ex/Em = 525(20)/598(25) nm) on a ViewLux CCD imager (PerkinElmer). Data were normalized to Acetyl-MSTI (0% activity) and MSTI (100% activity) and the resulting percent inhibition data were fitted to a 4-parameter Hill equation using NCATS in-house software.
Potency means the concentration at half of the fitted maximal effect.

Structure (SMILES) | Potency | activity change, negative = inhibition
O=C1c2ccccc2C(=O)c2c(O)c(O)cc(O)c21 | 612 nM (active) | 
CCOC(=O)c1sc2cccc(F)c2c1S(=O)(=O)NCc1ccccc1Cl |  | 64.2%
CCCCCn1c(=O)[nH]c2cc(C(=O)Nc3ccc(F)cc3)ccc2c1=O |  | 188%
COc1ccc(NC(=O)c2ccco2)cc1NC(=O)c1ccccc1[N+](=O)[O-] |  | -13.1%
CC1CC(C)CN(c2oc(-c3ccc(OCc4ccc(Cl)cc4)cc3)nc2C#N)C1 (stereo not given) |  | 0.0837%
Cc1cc(C)cc(NC(=O)CSc2oc(-c3cccs3)nc2S(=O)(=O)c2ccccc2)c1 |  | 195%
COc1ccc(CNC(=O)CCc2c(C)nc3c4cccnc4nn3c2C)cc1 |  | 55%
CCc1ccc2c(O)c3c(cc2c1C(=O)OC)C(=O)c1c(O)ccc(O)c1C3=O | 386 nM (active) | 
COc1cccc(CN2CCCN(Cc3ccc(F)cc3)S2(=O)=O)c1 |  | 74.8%
Cc1cc(OC(=O)c2c(C)cc(O)cc2O)cc(O)c1C(=O)O |  | 2.87%
COc1ccc([C@H]2C[C@H](O)[C@@H](n3cc(C4CC4)nn3)CN2C(=O)c2cccs2)cc1 |  | 92.5%
O=C(O)CCc1c2ccc(=O)c(O)c-2oc2c(O)c(O)ccc12 | 1090 nM (active) | 
COc1ccc(NC(=O)CSc2nc(-c3ccccc3)nc3c2Cc2c(CO)cnc(C)c2O3)cc1Cl |  | 14.9%
Cc1c(O)cc(O)c2c(=O)c(-c3ccc(O)cc3)coc12 |  | 0.887%
CCOC(=O)C1CCN(c2nc3ccccc3nc2Cl)CC1 |  | 118%
COc1ccccc1Cc1nc2ccccc2nc1SCC(=O)Nc1c(C)cccc1C |  | 5.83%
O=C(CNC(=O)C(c1ccccc1)c1ccccc1)OCC(=O)c1ccc2ccccc2c1 |  | 122%
Cc1ccc(C)c(N2CCN(S(=O)(=O)c3cc(Br)cc4c3N(C(=O)C3CC3)CC4)CC2)c1 |  | 4.58%
COc1ccccc1N1CCN(c2ncnc3c2cnn3-c2ccc(C)cc2)CC1 |  | 19.1%
O=C(NCCc1ccccc1)C1CCC(CNS(=O)(=O)c2ccccc2)CC1 (stereo not given) |  | 139%

Structure (SMILES) | Potency | activity change, negative = inhibition
C=C1Cc2c(Cl)cc3[nH]c4c5c3c2[C@@]2(O)[C@@H]1C[C@@H]2C(C)(C)O[C@H]5[C@@H]1CC[C@@]2(O)[C@@]35O[C@@H]3[C@@H](O)[C@@H](C(=O)O)O[C@H]5CC[C@]2(C)[C@@]41C | 3860 nM (active) | 
c1coc(-c2nc3cc4ccccc4cc3nc2-c2ccco2)c1 | 970 nM (active) | 
O=C(COCc1cc(-c2cccs2)on1)NCc1ccc(Cl)cc1 |  | 259%
CCCS(=O)(=O)N1CC(=O)N(c2ccc(C)cc2)C(C)(C(=O)NC2CCCCCC2)C1 (stereo not given) |  | 130%
C=Cc1ccc(Cn2c(C)c(CNCc3cccc(Br)c3)c(C(=O)O)c2C)cc1 |  | -1.73%
COc1ccc(C)cc1NC(=O)CN1C(=O)COc2ccc(S(=O)(=O)NC3CCCC3)cc21 |  | 104%
Cc1ccc(-c2nc3scc(CCNS(=O)(=O)c4ccc(F)c(C)c4)n3n2)cc1 |  | 49.9%
CCOC(=O)CN(Cc1ccccc1)C(C(=O)NC1CCCCC1)c1ccc(C)cc1 (stereo not given) |  | -13.9%
CC(C)(C)C(=O)NC1(C(F)(F)F)C(=O)Nc2c1c(=O)[nH]c(=O)n2-c1ccccc1 (stereo not given) |  | 8.65%
CCCC(N[C@@H](C)C(=O)N1[C@H](C(=O)O)C[C@@H]2CCCC[C@@H]21)C(=O)OCC (stereo not given in full) |  | -0.232%
CCOc1ccc(NC(=O)c2cnc(Nc3ccccc3OC)c3ccccc23)cc1 |  | 51.6%
Nc1c(N=Nc2ccc([N+](=O)[O-])cc2)c(S(=O)(=O)O)cc2cc(S(=O)(=O)O)c(/C=C/c3ccccc3)c(O)c12 | 61.2 nM (active) | 
CCOC(=O)c1c(C)c(C(=O)NCc2ccc(Cl)cc2)c(C)n1CC |  | 111%
O=C(CCn1c(=O)c2cccn2c2cccnc21)N1CCN(c2ccccc2F)CC1 |  | 79.7%
Cc1cccc(NC(=O)CSc2nc3c([nH]c4ccccc43)c(=O)n2C)c1 |  | 86.5%
Cc1cc(C)cc(NC(=O)C(CC(C)C)NC(=O)C2CCCCC2)c1 (stereo not given) |  | 32.1%
CCN(CC)c1ccc(-c2nc(-c3ccccn3)no2)cc1[N+](=O)[O-] |  | -6.72%
COc1ccccc1C(CC(=O)Nc1ccc(F)cc1)c1ccccc1 (stereo not given) |  | 283% [at 78.4 µM]
Fc1ccc(-c2cc(-c3ccc(F)cc3)c3c(n2)-c2cc(F)ccc2OC3)cc1 |  | 153%
COc1cccc(N2CCN(c3c4c(nc5nncn35)CCC4)CC2)c1 |  | 29.3%
